Records with an inconclusive call do not appear. Activity calls are given as the source filed them. The call rests on the fitted dose curve. Bridge positions count the residues as written; N and C are the ends. Square brackets hold non-standard residues; d marks the D form. Peptide text beside a SMILES is read from it. * marks the point of attachment. ξ: configuration not given here. Octanoyl(6-Me) = CCC(C)CCCCC(=O)*; ξThr(3R) = C[C@@H](O)C(N)C(=O)O; dDab = NCC[C@@H](N)C(=O)O; Dab = NCC[C@H](N)C(=O)O
Assay: Cytotoxicity counterscreen for inhibitors of SARS-CoV-2 cell entry (AID 1645845); further: nearly all actives have a fitted effect of over 50% in size
Settings: cell viability (SARS-CoV-2 entry assay cells); series mostly up to 57.1 µM; activity change, negative = cytotoxicity: at the top concentration
Description: Assay Provider: Wei Zheng, Ph.D.
National Center for Advancing Translational Sciences, National Institute of Health, Rockville, MD.
SARS-CoV-2 spike protein, within the viral envelope, mediates viral attachment and infection of host cells. The SARS-CoV-2 spike protein specifically binds to the host receptor ACE2 (Angiotensin-converting enzyme 2). This interaction promotes endocytosis of the viral particle, additional events lead to viral-host cell membrane fusion and release of the viral contents, allowing viral replication.
While SARS-CoV-2 requires BSL-3 facilities for live virus work, pseudo-typed partices (PP) that incorporate SARS-CoV-2 spike proteins without replication elements could facilitate studies on viral entry mechanisms in a BSL-2 setting. This PP cell entry assay could also enable screening of small molecule compound libraries in BSL-2 setting to identify inhibitors of SARS-CoV-2 cell entry. To eliminate false positive compounds, ATP content cytotoxicity assay was screened in the same cell line.
SEQUENCE No. (e.g., 1, 2, 3, etc.); […] (e.g., Cells, Incubation, Reagent, etc.); VALUE and DESCRIPTION.
1. Cells. Seed 1500 HEK293-ACE2 cells (Expi293F with stable expression of human ACE2) in 2 uL/well media (DMEM, 10% FBS, 1x L-glutamine, 1x Pen/Strep, 1 ug/ml puromycin) in white 1536-well assay plates (Greiner #782073).
2. Incubation. Incubate at 37 C with 5% CO2 overnight (~16 h).
3. Compounds. Dispense 23 nL/well compounds in DMSO via pin transfer.
4. Incubation. Incubate for 1 h at 37C 5% CO2.
5. Reagent. Dispense 2 uL/well of media (DMEM, 10% FBS, 1x L-glutamine, 1x Pen/Strep, 1 ug/ml puromycin).
6. Incubation. Incubate at for 48h at 37C 5% CO2
7. Reagent. Dispense 4 uL/well of ATPLite 1step luminescence assay reagent (PerkinElmer #6016739).
8. Incubation. Incubate for 15 min at room temperature.
9. Detection. Read luminescence signal (Viewlux plate reader, PerkinElmer). Data was normalized with wells containing cells as 100%, and wells without cells (media only control) as 0%.
On the % scale 0 is the no-effect control and ±100 the full control effect; potency means the concentration at half of the fitted maximal effect.

Row | SMILES | activity change, negative = cytotoxicity | Potency | outcome
1 | C/C(=C\c1csc(C)n1)[C@@H]1C[C@@H]2O[C@@H]2CCC[C@H](C)[C@H](O)[C@@H](C)C(=O)C(C)(C)[C@@H](O)CC(=O)O1 | -20.2% (inactive) |  | 
2 | COc1cc2c(Nc3ccc(NC(=O)c4ccccc4)cc3)ncnc2cc1OCCCN1CCOCC1 |  | 31.6 µM (active) | 
3 | CCC(NC(C)C)C(O)c1ccc(O)c(O)c1 (stereo not given) |  |  | inactive
4 | CNc1nc(C)nc(N[C@H]2CCC[C@@H](C(=O)NCc3ccc(C#N)cc3C(F)(F)F)C2)n1 |  |  | inactive
5 | COc1ccc(C2(C#N)CCC(C(=O)O)CC2)cc1OC1CCCC1 (stereo not given) |  |  | inactive
6 | NC[C@H]1O[C@H](O[C@H]2[C@@H](O)[C@@H](O[C@H]3O[C@H](CO)[C@@H](O)[C@H](N)[C@@H]3O)[C@H](N)C[C@@H]2N)[C@H](N)C[C@H]1O |  |  | inactive [at 11.3 µM]
7 | O=C(CCN1CCN(C(=O)OCc2cc(Cl)cc(Cl)c2)CC1)c1ccc2[nH]c(=O)oc2c1 | -0.915% (inactive) |  | 
8 | CO[C@@H]1C(N(C)C(=O)c2ccccc2)C[C@H]2O[C@]1(C)n1c3ccccc3c3c4c(c5c6ccccc6n2c5c31)C(=O)NC4=O (stereo not given in full) | 0.822% (inactive) |  | 
9 | C=C1c2cccc(O)c2C(O)=C2C(=O)[C@@]3(O)C(O)=C(C(N)=O)C(=O)[C@@H](N(C)C)[C@@H]3[C@@H](O)[C@H]12 | -4.76% (inactive) |  | 
10 | O=C1NC(O)CCN1[C@@H]1O[C@H](CO)[C@H](O)[C@H]1O (stereo not given in full) | -4.17% (inactive) |  | 
11 | C[C@]12CC[C@@H]3c4ccc(O)cc4CC[C@H]3[C@H]1[C@@H](O)[C@@H](O)[C@H]2O |  |  | inactive
12 | COc1cc(Nc2nc3ccccc3nc2NS(=O)(=O)c2ccc(NC(=O)c3ccc(C)c(OC)c3)cc2)cc(OC)c1 | 1.86% (inactive) |  | 
13 | Cc1cn([C@@H]2C[C@@H](O)[C@H](CO)O2)c(=O)[nH]c1=O |  | inactive | 
14 | CCCc1c(OCCCOc2ccc(OCC(=O)O)cc2)ccc(C(C)=O)c1O |  |  | inactive
15 | CC(C)C(C)C=CC(C)C1CCC2C3=CC=C4CC(O)CCC4(C)C3CCC21C (stereo not given) | 0.0801% (inactive) |  | 
16 | CCN(CC)CCNC(=O)c1ccc2nc(-c3ccccc3)c(-c3ccc(CN4CCC(n5c(=O)[nH]c6ccccc65)CC4)cc3)nc2c1 |  | 5.62 µM (active) | 
17 | C=C[C@@H]1CN2CCC1C[C@H]2[C@H](O)c1ccnc2ccc(OC)cc12 (stereo not given in full) |  |  | inactive
18 | CCC(c1ccc(O)cc1)C(CC)c1ccc(O)cc1 (stereo not given) | -1.46% (inactive) |  | 
19 | CCC(C)CCCCC(=O)N[C@@H](CCN)C(=O)NC(C(=O)N[C@H](CCN)C(=O)N[C@@H]1CCNC(=O)C([C@@H](C)O)NC(=O)[C@@H](CCN)NC(=O)[C@@H](CCN)NC(=O)[C@@H](CC(C)C)NC(=O)[C@H](Cc2ccccc2)NC(=O)[C@H](CCN)NC1=O)[C@@H](C)O (stereo partly drawn) ({Octanoyl(6-Me)}-[Dab][ξThr(3R)][dDab][dDab][Dab]F[dL][dDab][dDab][ξThr(3R)]; lactam 4-C) | -2.89% (inactive) |  | 
20 | O=C1C[C@@H](c2ccc(O)cc2)Oc2cc(O)cc(O)c21 |  |  | inactive

Row | SMILES | activity change, negative = cytotoxicity | Potency | outcome
21 | CO[C@@H]1COCC[C@@H]1N[C@@H]1CC[C@@](C(=O)N2CCc3ncc(C(F)(F)F)cc3C2)(C(C)C)C1 |  |  | inactive [at 19 µM]
22 | Cc1noc(-c2ccc(CSCCC(=O)O)cc2)c1NC(=O)OC(C)c1ccccc1Cl (stereo not given) |  |  | inactive
23 | CCN(CC)Cc1ccc2cc(COC(=O)Nc3ccc(C(=O)NO)cc3)ccc2c1 |  | 10 µM (active) | 
24 | O=C(O)CCn1c2c(c3ccccc31)C[C@H](NS(=O)(=O)c1ccc(F)cc1)CC2 |  | inactive | 
25 | CCOC(=O)C=C[C@H](C[C@@H]1CCNC1=O)NC(=O)[C@@H](CC(=O)[C@@H](NC(=O)c1cc(C)on1)C(C)C)Cc1ccc(F)cc1 |  |  | inactive
26 | CC(C)n1cnc2c(NCCc3ccc(O)cc3)nc(-c3csc4ccccc34)nc21 | -9.2% (inactive) |  | 
27 | NC1=N[C@H]2[C@H](CS[C@H]2CCCCC(=O)O)N1 | -1.83% [at 27.1 µM] (inactive) |  | 
28 | C=Cc1c(C)c2cc3nc(cc4[nH]c(cc5nc(cc1[nH]2)C(C)=C5CCC(=O)O)c(CCC(=O)OC)c4C)[C@@]1(C)C3=CC=C(C(=O)OC)[C@H]1C(=O)OC |  |  | inactive
29 | c1cc(N[C@@H]2CCNC2)nc(-c2cnc3ccc(-c4cn[nH]c4)cn23)c1 |  | 31.6 µM (active) | 
30 | CN1CCc2c(n(Cc3ccc(C(=O)NO)cc3)c3ccccc23)C1 |  | 31.6 µM (active) | 
31 | Nc1ccn([C@@H]2O[C@H](CO)[C@@H](O)[C@H]2O)c(=O)n1 |  | inactive | 
32 | CN(C)S(=O)(=O)c1ccc2c(c1)C(=Cc1cc3c([nH]1)CCCC3)C(=O)N2 | 1.63% (inactive) |  | 
33 | O=C(Nc1ccccc1Br)N[C@@H]1CCN(c2ccc(C(F)(F)F)cn2)C1 | -24% (inactive) |  | 
34 | C[C@H]1CCC/C=C/C2C[C@H](O)C[C@H]2[C@H](O)/C=C/C(=O)O1 (stereo not given in full) | -30% (inactive) |  | 
35 | CN(C)CC[C@H](CSc1ccccc1)Nc1ccc(S(=O)(=O)NC(=O)c2ccc(N3CCN(Cc4ccccc4-c4ccc(Cl)cc4)CC3)cc2)cc1[N+](=O)[O-] |  |  | inactive
36 | CN(C)CCOc1cc(-c2cn[nH]c2)ccc1NC(=O)C1COc2ccccc2O1 (stereo not given) |  |  | inactive
37 | CN(C(Cc1ccc(OS(=O)(=O)c2cccc3cnccc23)cc1)C(=O)N1CCN(c2ccccc2)CC1)S(=O)(=O)c1cccc2cnccc12 (stereo not given) |  |  | inactive
38 | C[S+](C)CCC(N)C(=O)O (stereo not given) |  |  | inactive
39 | Clc1ccc2c(N3CCN(CCCN4CCN(c5ccnc6cc(Cl)ccc56)CC4)CC3)ccnc2c1 | 2.55% (inactive) |  | 
40 | CC(C(=O)O)c1ccc(-c2ccccc2)c(F)c1 (stereo not given) |  | inactive | 

From PubChem BioAssay (NCATS)
